For 97 compounds, cytotoxicity results are on record in PubChem BioAssay AID431 (Sanford-Burnham Center for Chemical Genomics, 2006).

Out of some 63,000 compounds screened, about 1,100 (1.7%) were called active. The list comes from a sample in which actives are over-represented; it also holds similar structures and randomly drawn compounds. Entries with a potency or affinity are not part of this list. A number with no mark means an inactive call.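 The calls were made as follows: active = compounds whose percent cytotoxicity in the single-dose primary screen, scaled between solvent and toxic-drug controls, exceeds 50; inactive = the rest.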

This test can be described thus: cytotoxicity in KRAS-transformed pancreatic duct cells, primary screen, cell-based, fluorescence, HTS (AID 431).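 Also: 0% = DMSO solvent wells and 100% = doxorubicin-treated wells.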 To be noted: HPDE-C7K KRASV12 cells, Alamar Blue viability, 48 h; at 10 µM; hits give high values. On the technique in general: The colour change of resazurin is a common sign of viable cells or microbes.
As for `Nc1c(C(=O)OCC2CCCO2)c2nc3ccccc3nc2n1C1CCCCC1` (configuration not stated), the cytotoxicity is -9.6%. Next, `COc1ccc(NC(=O)C2CCCN2C(=O)NCc2ccccc2)c(OC)c1` (configuration not stated): -13.7%. In the case of `CCCCc1ccc(-c2ccc(C)cc2O)nc1` it was -28%; in that of `CC(C)C[C@H](NC(=O)NCc1ccc(Cl)cc1)C(=O)O`, 5.3%. In the case of `Cc1nnc(NC(=O)c2ccc(S(=O)(=O)N3CCCCCC3)cc2)o1` it was 6.5%; in that of `Cc1sc2ncnc(SCC(=O)N3CCCC3)c2c1C`, -13.4%; in that of `CC(C)OCCCN1C(=O)c2[nH]nc(-c3ccccc3O)c2C1c1cccc(Cl)c1` (configuration not stated), -4.9%. Take `COc1ccc(-c2nsc3c(N4CCN(S(=O)(=O)c5ccccc5)CC4)ncnc23)cc1`: the cytotoxicity is 56.4% (active). `Cc1ccccc1Cn1cc(NC(=O)c2noc3c2CC(C(C)(C)C)CC3)cn1` (configuration not stated): the cytotoxicity was -6.5%. Next, `CCOc1ccccc1CN(Cc1ccco1)S(=O)(=O)c1ccc(-n2cnnn2)c(OC)c1`: 53.2% (active). In the case of `N#CCSc1nnc2c(Cl)cc(Cl)cn12` it was 7.2%; in that of `CCCCOC(=O)Cn1c(=O)oc2ccc(C)cc21`, 5.8%; in that of `O=C(NCc1ccco1)c1cc2ccccc2o1`, 7.8%. In the case of `Cc1c(NC(=O)Nc2ccc(Cl)cc2)c(=O)n(-c2ccccc2)n1C` it was -17%.

As for `CC(=O)Nc1ccc(NC(=O)c2ccccc2F)cc1`, the cytotoxicity is 8.8%. Next, `c1cncc(Nc2nc(-c3ccncc3)cs2)c1`: 4.9%; `Cc1ccc2c(c1)c1c3n2CCN(C(=O)CN2CCN(C)CC2)C3CCC1` (configuration not stated): 42.5%.

`COCCn1c(SC(C)C(=O)Nc2ccc3c(c2)OCCO3)nc2ccccc2c1=O` (configuration not stated): the cytotoxicity is -20.1%. Next, `Cc1oc2cc(O)cc(C)c2c(=O)c1-c1cnn(-c2ccccc2)c1`: 61.3% (active). Consider `O=C(O)CCN(CCC(=O)O)S(=O)(=O)c1ccccc1`, for which the cytotoxicity is -5.5%. In the case of `O=C(c1cccs1)N1CCC(c2nc3c(nnn3Cc3ccccc3)c(=O)[nH]2)CC1` it was -36%; in that of `COc1ccc(C(=O)n2cnc(N)n2)cc1`, 6.1%. Next, `O=C(NCc1ccccn1)C1CCC(=O)N1C1CCCC1` (configuration not stated): 2.2%. In the case of `COc1ccc(N=c2oc3cc(O)ccc3cc2C(=O)NCC2CCCO2)c(OC)c1` (configuration not stated) it was 53.8% (active); in that of `COc1ccc2nc(NCCO)[nH]c2c1`, -14.2%. For the compound `CCC(Sc1nc(=O)cc(N)n1CCc1ccccc1)C(=O)Nc1cc(C)on1` (configuration not stated), the cytotoxicity is -10.3%. Next, `CCOc1ccc(-c2nnn(CC(=O)Nc3ccccc3OC)n2)cc1OCC`: -3.2%; `CCOC(=O)c1c(NC(=O)CSc2nc3c(c(=O)n(C)c(=O)n3C)n2C(C)C)sc(C)c1C`: 77.5% (active).

Consider `COc1ccccc1NC(=O)CC1Nc2ccccc2NC1=O` (configuration not stated), for which the cytotoxicity is -4.5%. In the case of `CCC1CCCCN1C(=O)CSc1nc(N)c(NC(=O)c2ccco2)c(=O)[nH]1` (configuration not stated) it was -21.6%.

In the case of `Cc1ccc(-c2cc(-c3ccccc3Cl)c(C#N)c(N)n2)o1`, the cytotoxicity is 20.7%. Next, `CN(C)c1ccc(C2C=C(c3ccc(Cl)cc3OC(F)F)Nc3ncnn32)cc1` (configuration not stated): 50.9% (active); `COc1ccc(S(=O)(=O)n2ccnc2)c2cccnc12`: -6.2%; `CCOc1ccc(NC(=O)CSc2nnc(C)n2CCCOC)cc1`: -3.5%. Next, `Cc1ccc2cc(CN(Cc3ccc(F)cc3)Cc3nnnn3C3CCCC3)c(=O)[nH]c2c1`: 31.6%; `O=C(NCc1ccccc1)N1CCN(c2ccc(Cl)c(Cl)c2)CC1`: -1.9%; `CC(=O)Nc1ccc(NC(C)=O)s1`: -16.5%. `O=S1(=O)C=C(Sc2nc3ccccc3s2)c2ccccc21`: the cytotoxicity is 107% (active).

Take `CCC(C)C(=O)Nc1c2c(nc3c1CCC3)CCCC2` (configuration not stated): the cytotoxicity is -5.8%. In the case of `CCC(=O)Nc1ccc(NC(=O)c2c(C)nc3ccccn23)cc1` it was -2.5%. Next, `Cc1ccc(NC(=O)CN2C(=O)COc3ccc(C)cc32)nc1`: 5.6%; `CC(C)Sc1nc(SCC(=O)NCc2ccco2)c2c3c(sc2n1)COC(C)(C)C3`: 0.4%; `O=C(OC(C(=O)NCC1CCCO1)c1ccc(F)cc1)c1ccco1` (configuration not stated): -12.4%. Turning to `COc1ccc(-c2nnn(CC(=O)N(C3CCCCC3)C(C)C(=O)NC3CCCC3)n2)cc1OC` (configuration not stated), the cytotoxicity was -4.4%.

As to `CCCn1c(NC(=O)c2ccccc2)nc2ccccc21`, the cytotoxicity is -14.1%. In the case of `COc1ccc(CCN2C(=O)c3[nH]nc(-c4ccccc4O)c3C2c2cccc(O)c2)cc1OC` (configuration not stated) it was 63.4% (active); in that of `CCOC(=O)N1CCN(C(=O)c2cn(C)c(=O)c3c2c2ccccc2n3C)CC1`, 4.1%. Next, `O=C(C(NS(=O)(=O)c1cccs1)c1ccccc1)N1CCN(c2ccccc2)CC1` (configuration not stated): -9.8%. For `Cc1c(C(=O)OCCOC(C)C)[nH]c2c1C(=O)CC(C)(C)C2`, the cytotoxicity is -19.6%. In the case of `COC(=O)c1[nH]c2c(c1C)C(=O)CC(c1cccs1)C2` (configuration not stated) it was 75.6% (active); in that of `N#CC1=C(SCC(=O)c2ccccc2)NC2=C(C(=O)CCC2)C1c1ccco1` (configuration not stated), 41.2%. In the case of `N=c1n(CCN2CCCCC2)c2ccccc2n1CC(O)c1cccc(Br)c1` (configuration not stated), the cytotoxicity was 59.4% (active).

Regarding `O=C(NCc1ccco1)c1cccc2ccccc12`, the cytotoxicity is -9%. On to `Cc1onc(-c2ccccc2Cl)c1C(N)=O`, for which the cytotoxicity was 8%. In the case of `Cc1ccc(O)c(CC(C)C)n1` it was 5.8%; in that of `O=C(Nc1ccccc1C(=O)O)c1ncn[nH]1`, -10%. Next, `C/C(CC1(O)/C(=N/O)CCc2nonc21)=N\O` (configuration not stated): -0.9%; `O=C(Nc1ccc(Cl)cc1)NC1CCS(=O)(=O)C1` (configuration not stated): -15%. Next, `Cn1c(NCc2ccccc2)nc2c1c(=O)n(Cc1ccccc1)c(=O)n2C`: -0.5%; `CSc1ccc(-c2nnn(Cc3ccccn3)n2)cc1`: -1.2%; `O=c1c2ccccc2[nH]c(=S)n1CCN1CCN(Cc2ccccc2)CC1`: 0.6%. With `COc1cccc(OC)c1C(=O)Nn1c(C2CCC2)nc2ccccc2c1=O`, the cytotoxicity is -10.3%.

As to `COc1ccc(C(C)=O)c2c(O)cccc12`, the cytotoxicity was 12.2%. In the case of `O=C1N(CC(=O)N2CCc3ccccc32)CCN1Cc1ccccc1Cl` it was -7.2%. As to `CCOC(=O)c1sc(NC(=O)CSc2nnnn2-c2ccccc2)nc1C`, the cytotoxicity is 9.6%. `CN(C)c1ccc(-c2nn3c(-c4ccc(Cl)cc4)nnc3s2)cc1`: the cytotoxicity is -7.1%. In the case of `COc1ccc(-c2nnc3n2N=C(c2ccccc2)CS3)cc1OC`, the cytotoxicity is -3%. In the case of `CC(=O)Nc1cc2c(cc1C(=O)C(C)C)OCCO2` it was -0.7%; in that of `Cc1cc(NC(=O)c2cc(-c3cccnc3)nc3c(C)c(C)ccc23)no1`, 8.8%. In the case of `CCc1ccccc1NC(=O)C(CC)Sc1nc2cc3c(cc2c(=O)n1Cc1ccco1)OCO3` (configuration not stated) it was 10.9%; in that of `COCCn1c(N)c(C(=O)NCc2cccs2)c2nc3ccccc3nc21`, 9.2%; in that of `COc1cccc(-n2ccnc2SCC(=O)Nc2nccs2)c1`, -7.9%.

Turning to `COc1ccccc1-c1nnn(CC#N)n1`, the cytotoxicity was 6.1%.

Turning to `COc1cc(NS(=O)(=O)c2cc(C)ccc2OC)c(OC)cc1Cl`, the cytotoxicity was 4%. Next, `Cc1ccc(CNc2ccc3c(c2)OCO3)c(C)c1`: 64.8% (active); `C=COC(=O)CSc1nc(-c2cccs2)ccc1C#N`: 40.6%. In the case of `O=C(c1ccc2ccccc2c1)N1CCN(c2ccccc2)CC1` it was -11.6%; in that of `Cn1c(-c2cc(Br)ccc2O)n[nH]c1=S`, 0.6%; in that of `Cc1ccc(-n2c(=O)c(C#N)cc3c(=O)n4ccccc4nc32)cc1`, 69.7% (active).

Regarding `COC(=O)CSc1nnc(SCc2ccccc2)s1`, the cytotoxicity is -19.9%. Next, `CC(C)c1ccc2oc(-c3ccc(N)cc3)nc2c1`: -11.3%; `COc1ccc(CCNc2nc(N3CCCCC3)nc(N3CCCCC3)n2)cc1OC`: 45.3%; `COc1ccccc1N1CCN(CC(O)COc2cccc3ccccc23)CC1` (configuration not stated): 51.3% (active). In the case of `C=CCn1c(SCc2csc(C)n2)nc2sc3c(c2c1=O)CCCCC3` it was 2.5%. In the case of `CCOC(=O)C1=C(C)NC(=O)NC1c1cn(-c2ccccc2)nc1-c1cccs1` (configuration not stated) it was 23.8%. As for `C=COCCNC(=O)C1CC(=O)N(c2ccc(C)cc2)C1` (configuration not stated), the cytotoxicity is 13.2%.

Turning to `COc1cc(C2=NOC(C(=O)NCc3ccco3)C2)cc(OC)c1OC` (configuration not stated), the cytotoxicity was 10.5%. Next, `CC(=O)C1=C(O)C(=O)N(CCN(C)C)C1c1ccc(Cl)cc1` (configuration not stated): 1%; `O=C(NCCCN1CCN(CCCNC(=O)c2ccc3c(c2)OCO3)CC1)c1ccc2c(c1)OCO2`: -34.5%. In the case of `CC1Cn2c(nnc2-c2cccc(N)c2)S1` (configuration not stated) it was -6.4%; in that of `CC(C)c1nc2sc3c(SCC(=O)NCc4ccco4)ncnc3c2c2c1CCC2`, 7.4%. In the case of `Cn1c(SCc2nc3ccccc3[nH]2)nnc1-c1cccs1` it was -13.1%. For the compound `Cc1ccc(/C(C#N)=C\c2cn(C)c3ccccc23)cc1`, the cytotoxicity was 35.2%. Next, `C=CCN(CC=C)S(=O)(=O)c1ccc2nc(NC(=O)C(C)C)sc2c1`: 69.9% (active). Next, `Cc1c(C#N)c2ccccc2n1CC(=O)NCCc1c[nH]c2ccccc12`: -3.8%; `CCc1nnc(NC(=O)c2cccc(OC)c2)s1`: 9.1%. With `c1ccc(N2CCN(c3nnnn3-c3ccccc3)CC2)cc1`, the cytotoxicity was -3.6%.
